Potency and activity change, negative = cytotoxicity data for 40 molecules are collected here from PubChem BioAssay (Tox21).

Molecules are shown by their SMILES. Records with an inconclusive call do not appear. A call without a number means that no potency is given here. Unmarked numbers belong to inactive results. Activity calls are given as the source filed them. Calls come from the whole dose curve; as a rule, active = well fitted cell-killing curve with a large enough effect in the repeat runs; inconclusive = weak or mixed curves, or effect the other way; inactive = no such curve, though single readings can be large or run the other way.
Potency is the fitted concentration of half-maximal effect.

This assay is described as follows: qHTS assay to identify small molecule antagonists of the progesterone receptor (PR) signaling pathway - cell viability counter screen (AID 1346798). Note: nearly all actives have a fitted effect of over 50% in size. The conditions noted are these: PR-UAS-bla HEK293T viability, CellTiter-Glo luminescence, 16 h; series mostly up to 92.4 µM. From the text:
National Center for Advancing Translational Sciences [NCATS]
NIH Chemical Genomics Center [NCGC]
U.S. Environmental Protection Agency [EPA]
National Institutes of Environmental Health Sciences [NIEHS]
National Toxicology Program [NTP]
U.S. Food and Drug Administration [FDA]
Progesterone receptor (PR), a nuclear hormone receptor, plays an important role in development, metabolic homeostasis and reproduction. It is activated by the steroid hormone progesterone. Endocrine disrupting chemicals (EDCs) and their interactions with steroid hormone receptors like PR causes disruption of normal endocrine function. To identify the compounds that inhibit PR signaling, a PR-UAS-bla GripTite cell line i.e. PR-UAS-bla HEK293T (Invitrogen, Carlsbad, CA, USA) containing a beta-lactamase reporter gene under the control of an UAS response element was used to screen Tox21 10K compound library. The cytotoxicity of the Tox21 compound library against the PR-bla cell line was tested in parallel by measuring the cell viability using CellTiter-Glo assay in the same wells.
Tox21 Assay Protocol Summary:
PR-UAS-bla HEK293T cells were dispensed at 3,000 cells/4 uL of assay medium containing 2% charcoal stripped FBS per well into black wall/clear-bottom 1536-well plates using a Multidrop Combi (ThermoFisher Scientific, Waltham, MA) dispenser. After the assay plates were incubated at a 37C and 5% CO2 for 4 hr, 23 nL of compounds dissolved in DMSO, positive controls or DMSO only was transferred to the assay plate by a Pintool station (Kalypsys, San Diego, CA), followed by addition of 1 uL of R5020 in assay medium using a Flying Reagent Dispenser (FRD, Aurora Discovery, San Diego, CA). The plates were incubated at 37C and 5% CO2 for 16 hr. Then 1 uL of LiveBLAzer B/G FRET substrate was added using a Flying Reagent Dispenser, the plates were incubated at room temperature for 2 hours, and fluorescence intensity was measured by an Envision plate reader (PerkinElmer, Shelton, CT). For cell viability readout that measures cytotoxicity, 4 uL/well of CellTiter-Glo reagent was added into the assay plates using a FRD. After 30 min incubation at room temperature, the luminescence intensity in the plates was measured using a ViewLux (PerkinElmer) plate reader.
(In general: qHTS replaces the single test concentration by a dilution series.)
For the molecule `C=Cc1ccc(C=C)cc1`, the Potency result is “inactive”.
`C=C[Si]1(C)O[Si](C)(C=C)O[Si](C)(C=C)O[Si](C)(C=C)O1` (stereo not given): the Potency entry was “inactive”.
As to `C=CC(O)CCCCC` (stereo not given), the Potency entry was “inactive”.
Same read-out and setting: the result for `CCC(C(=O)O)c1ccc(N2Cc3ccccc3C2=O)cc1` (stereo not given) reads “inactive”; that for `CC(=O)Nc1ccn(C2COC(COC(=O)c3ccccc3)O2)c(=O)n1` (stereo not given), “inactive”; that for `Cc1cc(N)n(-c2ccccc2)n1`, “inactive”.
Still for that read-out and setting: the value for `O=c1c2ccccc2oc2ccccc12` was “inactive”; that for `CCC(=O)O[C@]1(C(=O)COC)[C@@H](C)C[C@H]2[C@@H]3CCC4=CC(=O)C=C[C@]4(C)C3(F)[C@@H](O)C[C@@]21C` (stereo not given in full) was “inactive”; that for `CCCN(C1CCN(C(=O)C2CCNCC2)CC1)[C@@H]1CCc2ccc(OC)cc2C1` was “inactive”.
Still for that read-out and setting: the result for `CC(O)C(C)O` (stereo not given) reads “inactive”.
For `CC(C)(O)C(=O)O`, the Potency result is “inactive”.
Same read-out and setting: the value for `C=CC(C)(O)CC/C=C(/C)CCC=C(C)C` (stereo not given) was “inactive”; that for `C[C@H]1C[C@H]2[C@@H]3CCC4=CC(=O)C=C[C@]4(C)[C@@]3(F)[C@@H](O)C[C@]2(C)[C@@]1(O)C(=O)COP(=O)(O)O` was “inactive”; that for `Cc1c(-c2cccnc2)c2ccccc2n1CCCCC(=O)O` was “inactive”.
For `Cc1ccc(NC=O)c(C)c1`, the Potency result is “inactive”.
Still for that read-out and setting: the result for `CC(C)C[C@H](NC(=O)[C@H](Cc1ccccc1)NC(=O)c1cnccn1)B(O)O` reads “inactive”.
Take `COC=O`: the activity change, negative = cytotoxicity was 0.308% [at 8.39 µM].
Regarding `Cc1c(Cl)cccc1[N+](=O)[O-]`, the Potency result is “inactive”.
Still for that read-out and setting: the result for `CCC(C)CCCC(C)(C)O` (stereo not given) reads “inactive”.
The same measure, in the same setting: the result for `O=C(O)c1ccc(O)c(O)c1` reads “inactive”; that for `O=Cc1ccc([N+](=O)[O-])cc1`, “inactive”.
Still for that read-out and setting: the value for `Cc1ccc2ccccc2c1[N+](=O)[O-]` was “inactive”.
For the molecule `C/C(=C(\CCO)SS/C(CCO)=C(\C)N(C=O)Cc1cnc(C)nc1N)N(C=O)Cc1cnc(C)nc1N`, the Potency result was “inactive”.
The same measure, in the same setting: the result for `Cc1ccc2c(Cl)cc(Cl)c(O)c2n1` reads “inactive”; that for `O=S(=O)(O)c1cc(Cl)c(Cl)cc1Cl`, 30.6 µM (active); that for `N#CCCCC(C#N)CCC#N` (stereo not given), “inactive”.
On the same count and under the same terms, the value for `CC(=O)Nc1ccccc1O` was “inactive”.
Same read-out and setting: the value for `CC(=O)CC/C=C(\C)CC/C=C(\C)CC/C=C(\C)CCC=C(C)C` was “inactive”.
Take `O=C(O)CNc1ccccc1`: the Potency result is “inactive”.
Same read-out and setting: the result for `O=C1c2ccccc2C(=O)c2c1ccc(O)c2O` reads “inactive”.
The same measure, in the same setting: the value for `O=c1[nH][nH]c2ccccc12` was “inactive”; that for `CCCCCCCCC(=O)OCC(C)OC(=O)CCCCCCCC` (stereo not given) was “inactive”; that for `CC(C)NC(=O)c1ccccc1N` was “inactive”.
On the same count and under the same terms, the result for `Clc1cc(Cl)c2c(c1)N=C1CCCCCN1C2` reads “inactive”; that for `O=C(O)COCC(=O)O`, “inactive”.
Turning to `CC(C)(C)c1ccc(CCC=O)cc1`, the Potency result was “inactive”.
Still for that read-out and setting: the result for `CCOCCn1c(N2CCCN(C)CC2)nc2ccccc21` reads “inactive”; that for `C(/C=C/C=C/Nc1ccccc1)=Nc1ccccc1`, “inactive”.
Same read-out and setting: the value for `CC(CN=Cc1ccccc1O)N=Cc1ccccc1O` (stereo not given) was “inactive”.
The same measure, in the same setting: the result for `CCOc1ccc2c(c1)C(C)CC(C)(C)N2` (stereo not given) reads “inactive”.
